Data from PubChem BioAssay.
Where “and” joins values, the source holds several entries; their conditions need not be identical. Equal values may be shown once. Calls of active or inactive are those of the source. Unless noted, the rule behind the calls is not given here.

Key:
[1] = liver-stage malaria parasite growth inhibition, primary screen, cell-based, HepG2, luciferase luminescence, HepG2 viability (AID 624349; in the data active = parasite load remaining mostly below about 12%, no sharp cut-off; inactive = mostly above about 10%;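 note: 100% = mean of DMSO negative control wells on the same plate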); conditions: P. berghei liver stage in HepG2, luciferase luminescence, concentration not given here; parasite load remaining: stronger effect = lower value; viability: measured here: HepG2 viability without parasites
[2] = stimulators of nuclear beta-catenin in C2C12, primary screen, imaging, WNT3A-conditioned medium, mouse C2C12, NPC library (AID 1117326; in the data active = nuclear beta-catenin stimulation mostly above about 4.2%, no sharp cut-off; inactive = mostly below about 10%); conditions: stronger effect = higher value
[3] = stimulators of insulin release from INS-1E, primary screen, cell-based, 5 mM glucose, NPC library (AID 1117329;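 active = compound raises insulin release from rat beta cells at 5 mM glucose, no numeric limit stated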); conditions: rat INS-1E insulin secretion, at 10 µM, stronger effect = higher value
[4] = growth inhibition of GSK3B-pretreated HCT116 cells – cell-based, CellTiter-Glo, 0.2 to 20 µM (AID 1117336;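 active = compounds lowering colon cancer cell viability after pretreatment blocking the GSK3B kinase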); conditions: HCT116 viability after GSK3B inhibitor, at 20 µM, stronger effect = higher value
[5] = inhibition of endothelial tube formation, primary screen, imaging, VEGF stimulated, CD31 staining, tube area, NPC library (AID 1117340;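 active = compound that reduces growth-factor-driven endothelial tube area in a mixed cell culture, no cutoff stated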); conditions: VEGF-stimulated ADSC/ECFC co-culture, at 10 µM, stronger effect = higher value
[6] = glucagon-like peptide 1 release enhancers, primary assay, NCI-H716 cell line, NPC library (AID 1117341;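 active = compound raises GLP1 secretion from the human gut endocrine cells, with no numeric limit stated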); conditions: NCI-H716 cells, at 10 µM, stronger effect = higher value
[7] = HCT116 colon cancer cell growth inhibition, primary screen, CellTiter-Glo luminescence, NPC library (AID 1117342;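 active = compounds that lower survival of HCT116 colon cancer cells in the luminescence readout, no numeric limit stated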); conditions: at 20 µM (top of the series)
[8] = CellTiter-Glo luminescent readout of SW480 viability loss, NPC library primary (AID 1117343;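 active = compounds that lower viability of the colon cancer cells in the luminescence readout, with no numeric limit stated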); conditions: CellTiter-Glo luminescence; at 20 µM (top of the series)
[9] = decreased DLD-1 cellular survival, CellTiter-Glo luminescent readout, NPC compound collection, primary HTS (AID 1117346;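 active = compounds that lower survival of DLD-1 colon cancer cells in the luminescence readout, no cutoff given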); conditions: DLD-1 viability, CellTiter-Glo luminescence; at 20 µM (top of the series)
[10] = target: 6-phosphogluconate dehydrogenase, decarboxylating (Homo sapiens) (UniProt P52209); experiment: 6PGD enzyme inhibitors, primary screen, biochemical, human, recombinant enzyme, NADPH absorbance (AID 1159550;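 active = at least 20% inhibition of 6-phosphogluconate dehydrogenase activity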); conditions: recombinant 6PGD, NADPH absorbance 341 nm; at 10 µM; stronger effect = higher value
[11] = differential killing of epithelial or mesenchymal cells, primary screen, imaging, PC-3E GFP, TEM4-18 mCherry, co-culture (AID 1345086;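 active = compounds killing one labelled cell type while sparing the other, by normalised counts and ratio limits, not self-fluorescent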;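 for all read-outs here: cells exposed to compound for 72 h before imaging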;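 for red/green cell ratio (normalised): normalised mesenchymal count divided by normalised epithelial count so high means epithelial killing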); conditions: imaging cell counts, at 1 µM; for red/green cell ratio (normalised): actives lie on both sides
[12] = test system: Aerobactin synthetase IucA (Klebsiella pneumoniae hvKP1); experiment: Biochemical IucA enzyme inhibition primary screen of the Spectrum library (AID 1346200); conditions: malachite green pyrophosphate, A620, at 8 µM, stronger effect = lower value;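 note: 100% = wells without compound and 0% = wells lacking enzyme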
[13] = sensitizers of A549 cells to miR-34 induction, primary screen, imaging, A549 dox-inducible miR-34, nuclei and caspase counts (AID 1347080;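 active = compounds whose cell count with miR-34 switched on is under 0.7 times the count with it off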); conditions: A549 miR-34 inducible, Hoechst nuclei count, 48 h
[14] = target: NAD(+) hydrolase SARM1 (Homo sapiens) (UniProt Q6SZW1); experiment: SARM1 TIR NADase inhibitors, cell lysate, NAD-Glo luminescence (AID 1508614;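 active = compound whose remaining NAD level is above about 45 nM, limit read from the data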;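 note: higher remaining NAD means stronger inhibition of SARM1 NADase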); conditions: SAM-TIR HEK293T lysate NADase, at 1 µM, stronger effect = higher value
[15] = target: Mitogen-activated protein kinase 7 (Homo sapiens) (UniProt Q13164); experiment: ERK5 transactivation activators in reporter cells, primary screen, cell-based, HTS (AID 1508626;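 active = luciferase signal above three times the same-plate solvent-only control wells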;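 note: luciferase driven by Gal4-ERK5 fusion binding five Gal4 sites before minimal TATA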); conditions: HeLa Gal4-ERK5 transactivation, 18 h, at 5 µM, stronger effect = higher value
[16] = hESC survival regulators, cell-based (AID 493140); conditions: human embryonic stem cell survival screen; stronger effect = higher value;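 note: cells exposed to compounds for four days before counting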
[17] = survival rescue of mitochondrial mutant cells in low glucose, primary screen, MELAS cybrids, Rieske KO mouse fibroblasts, CellTiter-Glo (AID 1508586;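 active = mean z-score across replicates of 1.96 or higher in either the MELAS or the Rieske mutant cell line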;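 note: z relative to plate mean and SD of compound and empty wells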)
[18] = test system: Aerobactin synthetase IucA (Klebsiella pneumoniae, hypervirulent); experiment: IucA enzyme inhibition, biochemical, LOPAC library, absorbance readout (AID 1346212); conditions: IucA enzyme assay, absorbance (OD) readout; stronger effect = lower value;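 tested at 8 µM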;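 note: 100% = no compound wells and 0% = no enzyme wells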
[19] = viability rescue of complex I mutant cybrids, primary screen, cell-based, galactose medium, ATP luminescence (AID 1645843;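 active = z-score of at least 1.8 in each of two replicates, scored against plate mean and spread of sample wells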;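 note: positive z means more ATP and so rescue of galactose-driven cybrid death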); conditions: complex I mutant cybrid cells, 72 h, stronger effect = higher value
[20] = measured here: epithelial PC-3E GFP cell survival
[21] = measured here: mesenchymal TEM4-18 mCherry cell survival
[22] = measured here: relative caspase fold change +Dox/-Dox
[23] = measured here: total cells with miR-34 induction, stronger effect = lower value
[24] = measured here: total cells without miR-34 induction
[25] = MELAS cybrid survival, CellTiter-Glo 48 h, stronger effect = higher value
[26] = Rieske KO mouse fibroblast survival, CellTiter-Glo 72 h

Chain of NAD(+) hydrolase SARM1 (Homo sapiens) (Q6SZW1 whole entry, looked up, the tested form may be a part): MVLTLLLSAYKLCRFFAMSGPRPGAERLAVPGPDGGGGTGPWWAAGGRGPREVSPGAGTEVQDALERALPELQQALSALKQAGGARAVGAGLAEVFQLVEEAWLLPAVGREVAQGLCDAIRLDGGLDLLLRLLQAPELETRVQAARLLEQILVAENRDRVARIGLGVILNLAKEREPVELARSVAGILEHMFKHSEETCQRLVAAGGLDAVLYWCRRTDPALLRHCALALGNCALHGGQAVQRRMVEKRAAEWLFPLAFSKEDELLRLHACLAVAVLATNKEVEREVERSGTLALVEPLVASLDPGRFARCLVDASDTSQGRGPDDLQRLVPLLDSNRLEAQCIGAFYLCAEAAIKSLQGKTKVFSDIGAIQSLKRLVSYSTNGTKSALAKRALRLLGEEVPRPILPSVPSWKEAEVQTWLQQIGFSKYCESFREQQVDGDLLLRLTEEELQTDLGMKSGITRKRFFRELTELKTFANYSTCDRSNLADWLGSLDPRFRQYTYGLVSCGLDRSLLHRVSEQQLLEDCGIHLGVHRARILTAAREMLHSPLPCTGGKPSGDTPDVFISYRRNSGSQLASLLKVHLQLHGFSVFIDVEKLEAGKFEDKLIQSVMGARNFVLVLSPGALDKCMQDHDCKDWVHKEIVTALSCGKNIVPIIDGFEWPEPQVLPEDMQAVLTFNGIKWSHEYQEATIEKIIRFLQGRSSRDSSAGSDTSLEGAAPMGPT
Chain of Mitogen-activated protein kinase 7 (Homo sapiens) (Q13164 whole entry, looked up, the tested form may be a part): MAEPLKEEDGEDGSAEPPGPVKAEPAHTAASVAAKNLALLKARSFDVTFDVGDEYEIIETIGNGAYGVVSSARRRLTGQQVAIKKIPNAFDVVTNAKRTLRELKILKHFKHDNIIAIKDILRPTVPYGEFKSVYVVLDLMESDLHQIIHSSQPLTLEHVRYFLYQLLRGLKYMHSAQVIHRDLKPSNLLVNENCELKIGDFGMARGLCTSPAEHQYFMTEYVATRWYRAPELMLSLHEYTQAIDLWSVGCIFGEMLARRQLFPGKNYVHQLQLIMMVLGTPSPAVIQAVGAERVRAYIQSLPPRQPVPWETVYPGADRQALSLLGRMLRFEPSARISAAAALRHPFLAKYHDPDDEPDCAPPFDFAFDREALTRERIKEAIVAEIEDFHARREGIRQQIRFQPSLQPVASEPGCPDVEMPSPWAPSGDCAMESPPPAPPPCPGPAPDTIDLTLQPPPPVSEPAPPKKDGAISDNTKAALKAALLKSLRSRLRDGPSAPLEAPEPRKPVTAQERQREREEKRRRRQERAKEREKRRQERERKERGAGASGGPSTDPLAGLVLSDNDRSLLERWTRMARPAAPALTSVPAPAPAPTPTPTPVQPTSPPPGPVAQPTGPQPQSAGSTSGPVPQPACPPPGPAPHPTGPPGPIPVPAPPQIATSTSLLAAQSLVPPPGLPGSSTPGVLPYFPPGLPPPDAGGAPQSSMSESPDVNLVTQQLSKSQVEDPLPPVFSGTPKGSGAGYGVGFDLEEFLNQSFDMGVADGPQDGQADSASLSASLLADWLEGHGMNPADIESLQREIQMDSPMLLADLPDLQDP
Chain of 6-phosphogluconate dehydrogenase, decarboxylating (Homo sapiens) (P52209 whole entry, looked up): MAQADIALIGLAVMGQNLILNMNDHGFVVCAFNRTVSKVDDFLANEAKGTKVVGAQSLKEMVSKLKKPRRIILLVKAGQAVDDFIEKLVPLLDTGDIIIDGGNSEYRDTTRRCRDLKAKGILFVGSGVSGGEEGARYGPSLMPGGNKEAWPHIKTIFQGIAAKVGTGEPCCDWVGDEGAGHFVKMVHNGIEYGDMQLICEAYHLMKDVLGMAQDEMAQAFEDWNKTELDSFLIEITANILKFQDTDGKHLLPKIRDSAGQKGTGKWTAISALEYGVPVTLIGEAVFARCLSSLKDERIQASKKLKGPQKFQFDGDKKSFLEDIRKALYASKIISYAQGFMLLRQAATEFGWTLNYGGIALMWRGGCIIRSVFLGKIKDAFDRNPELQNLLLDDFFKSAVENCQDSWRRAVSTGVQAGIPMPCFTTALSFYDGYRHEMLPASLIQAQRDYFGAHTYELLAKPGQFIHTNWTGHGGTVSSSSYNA

Compound: Oc1ccc(Cl)cc1
- parasite load remaining [1]: 99.5% (inactive) and 63.2% (inactive)
- viability [1]: 70.5% and 93.7%
- nuclear beta-catenin stimulation ([2]; at 10 µM): 0.8% (inactive)
- nuclear beta-catenin stimulation ([2]; stimulation, at 2 µM): 0.5%
- insulin secretion stimulation [3]: -0.7% (inactive)
- viability decrease [4]: 21.3% (inactive)
- tube area decrease [5]: 12.2% (inactive)
- GLP1 secretion stimulation [6]: 0.3% (inactive)
- inhibition of viability [7]: 17.9% (inactive)
- viability decrease (inhibition) [8]: 34.5% (inactive)
- viability decrease (inhibition) [9]: 6.1% (inactive)
- inhibition [10]: 15% (inactive)
- red/green cell ratio (normalised) [11]: 0.99 (inactive)
- normalised cell number [11, 20]: 1.1
- normalised cell number [11, 21]: 1.09
- activity remaining [12]: 115% (inactive)
- fold change ([13]; stronger effect = lower value): 0.923 (inactive)
- fold change [13, 22]: 1.34
- cell count [13, 23]: 11600
- cell count [13, 24]: 12500
- remaining NAD [14]: 10 nM (inactive)
- luciferase signal [15]: 52 AU (inactive)

Compound: CC1=C2[C@H]3OC(=O)[C@@H](C)[C@@H]3CC[C@@]2(C)C=CC1=O
- survival [16]: 2.25 (inactive)
- parasite load remaining [1]: 92.1% (inactive)
- viability [1]: 72.5%
- nuclear beta-catenin stimulation ([2]; at 10 µM): 0.7% (inactive)
- nuclear beta-catenin stimulation ([2]; stimulation, at 2 µM): 1%
- insulin secretion stimulation [3]: 0% (inactive)
- viability decrease [4]: 1.65% (inactive)
- tube area decrease [5]: 15.6% (inactive)
- GLP1 secretion stimulation [6]: -0.6% (inactive)
- inhibition of viability [7]: 1.8% (inactive)
- viability decrease (inhibition) [8]: 14.6% (inactive)
- viability decrease (inhibition) [9]: 3.8% (inactive)
- inhibition [10]: 10.8% (inactive)
- red/green cell ratio (normalised) [11]: 0.97 (inactive)
- normalised cell number [11, 20]: 1.11
- normalised cell number [11, 21]: 1.07
- activity remaining [12]: 93.8% (inactive)
- fold change ([13]; stronger effect = lower value): 0.915 (inactive)
- fold change [13, 22]: 0.797
- cell count [13, 23]: 8180
- cell count [13, 24]: 8940
- luciferase signal [15]: 44 AU (inactive)

Compound: CCNc1nc(Cl)nc(NCC)n1
- nuclear beta-catenin stimulation ([2]; at 10 µM): 0.8% (inactive)
- nuclear beta-catenin stimulation ([2]; stimulation, at 2 µM): 2.2%
- insulin secretion stimulation [3]: -1.4% (inactive)
- viability decrease [4]: -15.2% (inactive)
- tube area decrease [5]: 8.9% (inactive)
- GLP1 secretion stimulation [6]: 1.7% (inactive)
- inhibition of viability [7]: 3.93% (inactive)
- viability decrease (inhibition) [8]: -14.9% (inactive)
- viability decrease (inhibition) [9]: -16.6% (inactive)
- inhibition [10]: 4.55% (inactive)
- activity remaining [12]: 94.3% (inactive)
- luciferase signal [15]: 52 AU (inactive)

Compound: CCC1(CC)C(=O)C=CNC1=O
- survival [16]: 10.8 (inactive)
- parasite load remaining [1]: 98.5% (inactive) and 80.5% (inactive)
- viability [1]: 103% and 91.2%
- nuclear beta-catenin stimulation ([2]; at 10 µM): -0.7% (inactive)
- nuclear beta-catenin stimulation ([2]; stimulation, at 2 µM): -1.5%
- insulin secretion stimulation [3]: 0.8% (inactive)
- viability decrease [4]: -18% (inactive)
- tube area decrease [5]: -3.8% (inactive)
- GLP1 secretion stimulation [6]: -1.4% (inactive)
- inhibition of viability [7]: -8.6% (inactive)
- viability decrease (inhibition) [8]: 4.3% (inactive)
- viability decrease (inhibition) [9]: -15.1% (inactive)
- inhibition [10]: 8.27% (inactive)
- red/green cell ratio (normalised) [11]: 0.86 (inactive)
- normalised cell number [11, 20]: 1.13
- normalised cell number [11, 21]: 0.97
- activity remaining [12]: 115% (inactive)
- fold change ([13]; stronger effect = lower value): 0.859 (inactive)
- fold change [13, 22]: 1.13
- cell count [13, 23]: 8380
- cell count [13, 24]: 9750
- z-score [17, 25]: 0.0321 (inactive)
- z-score [17, 26]: -1.05
- remaining NAD [14]: 10 nM (inactive)
- luciferase signal [15]: 36 AU (inactive)

Compound: NC(=O)c1cc([N+](=O)[O-])cc([N+](=O)[O-])c1
- parasite load remaining [1]: 66.1% (inactive) and 34.1% (inactive)
- viability [1]: 71.7% and 90.1%
- nuclear beta-catenin stimulation ([2]; at 10 µM): -1.3% (inactive)
- nuclear beta-catenin stimulation ([2]; stimulation, at 2 µM): -1.6%
- insulin secretion stimulation [3]: 0.7% (inactive)
- viability decrease [4]: 30.5% (inactive)
- tube area decrease [5]: -14.6% (inactive)
- GLP1 secretion stimulation [6]: -0.8% (inactive)
- inhibition of viability [7]: 37.6% (inactive)
- viability decrease (inhibition) [8]: 67.6% (active)
- viability decrease (inhibition) [9]: 6.7% (inactive)
- inhibition [10]: 8.1% (inactive)
- red/green cell ratio (normalised) [11]: 0.97 (inactive)
- normalised cell number [11, 20]: 0.99
- normalised cell number [11, 21]: 0.96
- activity remaining [12]: 116% (inactive)
- fold change ([13]; stronger effect = lower value): 0.831 (inactive)
- fold change [13, 22]: 2.03
- cell count [13, 23]: 10800
- cell count [13, 24]: 12900
- remaining NAD [14]: 10 nM (inactive)
- luciferase signal [15]: 40 AU (inactive)

Compound: O=c1oc2ccccc2c(O)c1Cc1c(O)c2ccccc2oc1=O
- survival [16]: 4.42 (inactive)
- parasite load remaining [1]: 87.2% (inactive) and 95.3% (inactive) and 51.7% (inactive)
- viability [1]: 97.7% and 68.2% and 89.1%
- nuclear beta-catenin stimulation ([2]; at 10 µM): -0.1% (inactive)
- nuclear beta-catenin stimulation ([2]; stimulation, at 2 µM): -2.5%
- insulin secretion stimulation [3]: -1% (inactive)
- viability decrease [4]: 97.6% (active)
- tube area decrease [5]: 26% (inactive)
- GLP1 secretion stimulation [6]: -3.4% (inactive)
- inhibition of viability [7]: 90.5% (active)
- viability decrease (inhibition) [8]: 107% (active)
- viability decrease (inhibition) [9]: 92.1% (active)
- inhibition [10]: -29.3% (inactive)
- red/green cell ratio (normalised) [11]: 0.99 (inactive)
- normalised cell number [11, 20]: 1.34
- normalised cell number [11, 21]: 1.32
- activity remaining [12]: 120% (inactive)
- fold change ([13]; stronger effect = lower value): 0.822 (inactive) and 0.882 (inactive) and 0.865 (inactive)
- fold change [13, 22]: 1.17 and 1.33 and 1.22
- cell count [13, 23]: 8510 and 8000 and 10400
- cell count [13, 24]: 10300 and 9060 and 12000
- z-score [17, 25]: -0.183 (inactive) and 0.389 (inactive)
- z-score [17, 26]: -0.295 and 0.839
- remaining NAD [14]: 10 nM (inactive)
- luciferase signal [15]: 28 AU (inactive)

Compound: COc1ccccc1N1CCNCC1
- nuclear beta-catenin stimulation ([2]; at 10 µM): 0.2% (inactive)
- nuclear beta-catenin stimulation ([2]; stimulation, at 2 µM): -0.4%
- insulin secretion stimulation [3]: -0.2% (inactive)
- viability decrease [4]: -7.7% (inactive)
- tube area decrease [5]: 7.7% (inactive)
- GLP1 secretion stimulation [6]: -2.3% (inactive)
- inhibition of viability [7]: -22.5% (inactive)
- viability decrease (inhibition) [8]: 106% (active)
- viability decrease (inhibition) [9]: -1.65% (inactive)
- inhibition [10]: -1.05% (inactive)
- red/green cell ratio (normalised) [11]: 0.87 (inactive)
- normalised cell number [11, 20]: 1.09
- normalised cell number [11, 21]: 0.94
- activity remaining [12]: 95.5% (inactive)
- remaining activity [18]: 96.8% (inactive)
- fold change ([13]; stronger effect = lower value): 0.98 (inactive)
- fold change [13, 22]: 1.58
- cell count [13, 23]: 9780
- cell count [13, 24]: 9980
- z-score [19]: 1.06 (inactive)

Compound: C=C(C)[C@H]1CN[C@H](C(=O)O)[C@H]1CC(=O)O
- nuclear beta-catenin stimulation ([2]; at 10 µM): 0% (inactive)
- nuclear beta-catenin stimulation ([2]; stimulation, at 2 µM): 1.5%
- insulin secretion stimulation [3]: -1.6% (inactive)
- viability decrease [4]: 3.4% (inactive)
- tube area decrease [5]: -7.3% (inactive)
- GLP1 secretion stimulation [6]: -2% (inactive)
- inhibition of viability [7]: -16% (inactive)
- viability decrease (inhibition) [8]: -0.1% (inactive)
- viability decrease (inhibition) [9]: -1.8% (inactive)
- inhibition [10]: 2.88% (inactive)
- remaining activity [18]: 119% (inactive)
- fold change ([13]; stronger effect = lower value): 1.1 (inactive) and 0.956 (inactive)
- fold change ([13]; stronger effect = lower value, cell number ratio, induced over uninduced): 0.95 (inactive)
- fold change [13, 22]: 1.24 and 0.883 and 0.751
- cell count [13, 23]: 10600 and 5610 and 8280
- cell count [13, 24]: 9620 and 5900 and 8660
- remaining NAD [14]: 10 nM (inactive)
- luciferase signal [15]: 68 AU (inactive)
- z-score [19]: 0.445 (inactive) and 0.325 (inactive)
